# Laboratory results: PubChem BioAssay
# The other results are listed elsewhere or left out. Active and inactive are the calls of the source. Rule as the data show it, unless noted: active = inhibition above about 40%; inactive = the rest.
# Legend:
# [1] = inhibition of PEG-3 promoter luciferase signal – cell-based, HeLa, luciferase reporter, single concentration, confirmation (AID 602417;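 active = at 20 µM dose, 40% or more inhibition averaged across four replicates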); details: HeLa PEG-Prom luciferase reporter, luminescence, overnight; at 20 µM; stronger effect = higher value
# PEG-3 [2] = target: PEG-3 (UniProt Q6IN02); assay: inhibition of PEG-3 promoter-driven reporter – cell-based, HeLa, luciferase, CREF/GAPDH counter-screen panel, dose response (AID 624167); details: CREF/GAPDH counter-screens; HeLa PEG-Prom luciferase reporter, overnight, run 1, dose range 1, at 100 µM (top of the series) unless noted
# PEG-3, sequence (Q6IN02 whole entry, looked up): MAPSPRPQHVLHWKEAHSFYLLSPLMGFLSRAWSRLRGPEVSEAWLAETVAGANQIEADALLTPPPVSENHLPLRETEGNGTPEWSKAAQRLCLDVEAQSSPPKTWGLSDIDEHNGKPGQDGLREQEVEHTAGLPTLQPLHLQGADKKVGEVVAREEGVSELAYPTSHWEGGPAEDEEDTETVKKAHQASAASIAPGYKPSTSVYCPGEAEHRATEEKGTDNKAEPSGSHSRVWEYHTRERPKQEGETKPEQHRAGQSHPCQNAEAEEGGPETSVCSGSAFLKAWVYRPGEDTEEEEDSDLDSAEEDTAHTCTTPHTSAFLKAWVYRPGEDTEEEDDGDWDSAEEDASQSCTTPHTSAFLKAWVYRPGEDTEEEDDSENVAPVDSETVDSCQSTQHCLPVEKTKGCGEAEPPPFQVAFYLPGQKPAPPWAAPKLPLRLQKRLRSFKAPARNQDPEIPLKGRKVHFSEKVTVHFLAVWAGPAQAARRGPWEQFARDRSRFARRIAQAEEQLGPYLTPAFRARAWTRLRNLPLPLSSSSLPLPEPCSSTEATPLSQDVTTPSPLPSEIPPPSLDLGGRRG
# PEG-3 [3] = target: PEG-3 (UniProt Q6IN02); assay: as above; details: CREF/GAPDH counter-screens; HeLa PEG-Prom luciferase reporter, overnight, run 2, dose range 1, at 100 µM (top of the series) unless noted
# [4] = NF-kB reporter suppression in CF airway cells – cell-based, GFP fluorescence, single concentration, confirmation (AID 602472); details: KKLEB CF airway cells, PAF-induced NF-kB-GFP fluorescence, overnight; at 5 µM; stronger effect = higher value;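 also: stimulus PAF is a Pseudomonas aeruginosa filtrate and not platelet activating factor; plate controls were DMSO wells with stimulus for no effect and unstimulated DMSO wells for full effect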
# [5] = NFkB reporter suppression in cystic fibrosis bronchial cells – cell-based, uHTS hits, panel, cytotoxicity readout, dose response (AID 624344); details: CF bronchial epithelial cells, PAF-induced NFkB reporter inhibition, with PAF, run 1; at 79 µM (top of the series) unless noted
# [6] = as above; details: CF bronchial epithelial cells, PAF-induced NFkB reporter inhibition, with PAF, run 2; at 79 µM (top of the series) unless noted
# Rat fibroblasts (CREF) [7] = assay: inhibition of PEG-3 promoter-driven reporter – cell-based, HeLa, luciferase, CREF/GAPDH counter-screen panel, dose response (AID 624167); details: CREF/GAPDH counter-screens; run 1, dose range 1, at 100 µM (top of the series)
# Rat fibroblasts (CREF) [8] = assay: as above; details: CREF/GAPDH counter-screens; run 2, dose range 1, at 100 µM (top of the series)
# [9] = target: Tumor necrosis factor receptor superfamily member 10B (Homo sapiens) (UniProt O14763); assay: viability loss of caspase-8 NB7 cells with TRAIL – with/without TRAIL, luminescence panel, confirmation (AID 651596; in the data active = activity above about 50%); details: NB7 neuroblastoma + caspase-8, TRAIL sensitization, NB7 Caspase-8, with TRAIL, mean of runs, at 10 µM, stronger effect = higher value
# Tumor necrosis factor receptor superfamily member 10B (Homo sapiens), sequence (O14763 whole entry, looked up): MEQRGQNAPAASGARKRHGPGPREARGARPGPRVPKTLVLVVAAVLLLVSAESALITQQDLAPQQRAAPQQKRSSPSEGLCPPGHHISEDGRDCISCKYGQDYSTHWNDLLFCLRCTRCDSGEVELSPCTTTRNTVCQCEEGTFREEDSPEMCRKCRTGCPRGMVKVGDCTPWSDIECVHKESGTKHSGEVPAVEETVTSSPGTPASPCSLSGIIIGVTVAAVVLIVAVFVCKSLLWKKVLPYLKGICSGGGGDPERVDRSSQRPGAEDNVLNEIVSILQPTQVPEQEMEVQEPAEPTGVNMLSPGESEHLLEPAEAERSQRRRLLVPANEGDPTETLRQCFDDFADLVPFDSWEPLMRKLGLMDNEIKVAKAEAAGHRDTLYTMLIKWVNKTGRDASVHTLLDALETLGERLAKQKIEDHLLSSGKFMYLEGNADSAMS
# [10] = as above; details: NB7 neuroblastoma + caspase-8, without TRAIL, NB7 Caspase-8, without TRAIL, mean of runs, at 10 µM
smiles,measurement,setting,value
c1ccc(C(=NNc2nc3ccccc3s2)c2ccccn2)cc1,inhibition,[1],61% (active)
same,inhibition,PEG-3 [2],101%
same,inhibition,PEG-3 [3],102%
COc1ccc2[nH]c(=O)c(CN(Cc3cccnc3)S(=O)(=O)c3ccccc3F)cc2c1,inhibition,[1],56.7% (active)
same,inhibition,[4],86.3% (active)
same,inhibition,[5],109%
same,inhibition,[6],103%
Cc1ccc(C)c(S(=O)(=O)N2CCN(c3ncnc4sccc34)CC2)c1,inhibition,[1],69.5% (active)
same,inhibition,PEG-3 [2],90.1%
same,inhibition,PEG-3 [3],91.3%
same,inhibition,Rat fibroblasts (CREF) [7],13.9%
same,inhibition,Rat fibroblasts (CREF) [8],74.8%
same,activity,[9],68.5%
same,activity,[10],69%
CC(C)c1ccc2c(c1)c(SC(C)(C)C)c(CC(C)(C)C(=O)O)n2Cc1ccc(Cl)cc1,inhibition,[4],41.5% (active)
COc1ccc(CNC(=O)/C(C#N)=C/c2cccc(OC)c2OC)cc1,inhibition,[4],34.1% (inactive)
COc1ccc(NC(=O)c2cc(-c3cc(OC)c(OC)c(OC)c3)nc3ccccc23)c(OC)c1,inhibition,[4],24.8% (inactive)
Oc1ccc2ccccc2c1N=Nc1nccs1,inhibition,[1],82.7% (active)
COc1cncc(-c2cnc3sc(NCCc4ccccn4)nn23)c1,inhibition,[4],76.6% (active)
same,inhibition,[5],102%
same,inhibition,[6],109%
CCOC(=O)c1c(-c2ccccc2)oc2cc(Br)c(O)c(C=O)c12,inhibition,[4],90.8% (active)
same,inhibition,[5],90.8%
same,inhibition,[6],84.3%
O=C1Nc2ccccc2/C1=C/c1ccnc2ccccc12,inhibition,[4],55% (active)
same,inhibition,[5],106%
same,inhibition,[6],111%
NC(=O)c1sc2nc3c(c(-c4ccccc4)c2c1N)CCC3,inhibition,[4],93.2% (active)
same,inhibition,[5],114%
same,inhibition,[6],104%
Cc1ncc(CC(=O)n2cc(C(=O)c3cc(Cl)ccc3O)cn2)s1,inhibition,[4],47.9% (active)
same,inhibition,[5],100%
same,inhibition,[6],108%
CC(=O)Oc1c(C(=O)c2nnc(C)o2)c(=O)n(Cc2ccccc2)c2ccccc12,inhibition,[4],59% (active)
same,inhibition,[5],112%
same,inhibition,[6],101%
O=C(Nc1ccc(Cl)cc1)Nc1nnc(/C=C/c2ccccc2)s1,inhibition,[4],50.8% (active)
O=C(Nc1ccc2oc(-c3ccc4ccccc4c3)nc2c1)c1cccs1,inhibition,[4],38.7% (inactive)
COc1ccc(CNC(=O)C(c2ccc(O)cc2)N(Cc2ccco2)C(=O)c2snc(C(N)=O)c2N)cc1 (stereo not drawn),inhibition,[4],49.2% (active)
same,inhibition,[5],114%
same,inhibition,[6],104%
O=C(CSc1nc(C2CC2)nc2ccccc12)Nc1cccc(O)c1,inhibition,[4],50.6% (active)
same,inhibition,[5],90.6%
same,inhibition,[6],79.8%
O=C(NNc1ccccc1Cl)C(O)(c1cccc(C(F)(F)F)c1)c1cccc(C(F)(F)F)c1,inhibition,[4],63% (active)
same,inhibition,[5],115%
same,inhibition,[6],105%
CN(C)C(=O)c1cccc(-c2cnc3sc(NCc4ccc5c(c4)OCO5)nn23)c1,inhibition,[4],97.2% (active)
same,inhibition,[5],116%
same,inhibition,[6],106%
CN(C)c1ccnc2sc3c(=O)n(Cc4ccccc4)cnc3c12,inhibition,[4],91.5% (active)
same,inhibition,[5],106%
same,inhibition,[6],97.7%
COc1cc(C2c3cc4c(cc3C(O)C3COC(=O)C23)OCO4)cc(OC)c1OC (stereo not drawn),inhibition,[4],83.3% (active)
same,inhibition,[5],-0.395%
same,inhibition,[6],37.3%
Cc1ccc([C@H]2C[C@H](O)[C@@H](n3cc(COC(=O)c4ccccc4)nn3)CN2CC2CCCCC2)cc1,inhibition,[4],-29.2% (inactive)
O=[N+]([O-])c1ccc(Oc2ccc(F)cc2Br)c2ccncc12,inhibition,[4],77.7% (active)
same,inhibition,[5],116%
same,inhibition,[6],103%
CCSc1nsc(NC(=O)Nc2cccc(C(C)=O)c2)n1,inhibition,[4],98.9% (active)
same,inhibition,[5],117%
same,inhibition,[6],97%
CC(C)CC1C(=O)N(Cc2cn(Cc3ccco3)nn2)CCS(=O)(=O)N1Cc1ccc(-c2ccc(Cl)c(Cl)c2)cc1 (stereo not drawn),inhibition,[4],45.6% (active)
CC(C)CC1C(=O)N(Cc2cn(CC3CCCCC3)nn2)CCS(=O)(=O)N1Cc1ccc(-c2ccc(Cl)cc2)cc1 (stereo not drawn),inhibition,[4],32.8% (inactive)
COc1cc(OC)cc(C(=O)N[C@H](C(=O)Nc2nc3ccccc3[nH]2)C(C)C)c1,inhibition,[4],85.8% (active)
same,inhibition,[5],84.2%
same,inhibition,[6],80.2%
CC(C)C[C@H]1CNC(=S)N1C[C@H]1CCCN1C[C@H](Cc1ccc(O)cc1)N1C[C@H](Cc2ccc(O)cc2)N(CC2CCCCC2)C1=S,inhibition,[4],56.7% (active)
same,inhibition,[5],104%
same,inhibition,[6],111%
Cc1ccc(NC(=O)Nc2nnc(-c3ccncc3)s2)cc1,inhibition,[4],59.6% (active)
same,inhibition,[5],103%
same,inhibition,[6],114%
C=CCSc1nsc(NC(=O)Nc2cccc(C(C)=O)c2)n1,inhibition,[4],98.3% (active)
same,inhibition,[5],109%
same,inhibition,[6],101%
C=CCc1cc(S(=O)(=O)c2ccc(O)c(CC=C)c2)ccc1O,inhibition,[4],48.8% (active)
same,inhibition,[5],111%
same,inhibition,[6],99.2%
c1nnc2c3c4c(sc3ncn12)CCC4,inhibition,[4],22.1% (inactive)
C=C1C(=O)[C@]23C[C@H]1CCC2[C@@]1(C)C(C[C@@H]3O)[C@](C)(C(=O)O)CC[C@@H]1O (stereo partly drawn),inhibition,[4],83% (active)
same,inhibition,[5],97.1%
same,inhibition,[6],104%
O=C1OC(Oc2ccc(Br)cc2)(c2ccccc2)c2ccccc21 (stereo not drawn),inhibition,[4],4.99% (inactive)
Cc1ccc(CCC(=O)Nc2ncc(Cc3cc(Cl)ccc3Cl)s2)o1,inhibition,[4],83.8% (active)
same,inhibition,[5],101%
same,inhibition,[6],101%
